Hits are enriched below; roughly 2.6% of the tested compounds scored in any of these assays.
Cruzain Triton: inhibitors of Trypanosoma cruzi cruzain with detergent. P25779. purified cruzain, Z-FR-AMC fluorescence, 0.01% Triton. Potency, µM, inactives show max response, negative = inhibition, hits mostly inhibitors. 200,000 compounds, 0.43% hits. AID 1478;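 also: plate controls were neutral wells for no effect and buffer without enzyme for full effect; nearly all actives have a fitted effect of over 40% in size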
Target sequence (P25779 123-467 limits assumed): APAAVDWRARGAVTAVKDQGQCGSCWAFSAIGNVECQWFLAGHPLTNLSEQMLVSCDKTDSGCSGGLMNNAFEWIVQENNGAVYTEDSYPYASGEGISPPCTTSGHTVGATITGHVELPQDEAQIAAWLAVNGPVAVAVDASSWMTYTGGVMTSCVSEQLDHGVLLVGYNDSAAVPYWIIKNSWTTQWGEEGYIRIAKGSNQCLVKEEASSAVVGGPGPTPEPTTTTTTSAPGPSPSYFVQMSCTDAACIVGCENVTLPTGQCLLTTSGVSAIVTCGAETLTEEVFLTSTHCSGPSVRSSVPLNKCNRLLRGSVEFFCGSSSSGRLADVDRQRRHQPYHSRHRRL
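15 min RT preincubation of 1.5 nM cruzain with compound, then 2 uM Z-FR-AMC added; kinetic AMC fluorescence, 60 s delta. Triton X-100 0.01%, pH 5.5.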
Cruzain noTriton: inhibitors of Trypanosoma cruzi cruzain without detergent. P25779. purified cruzain, Z-FR-AMC fluorescence, no detergent. Potency, µM, without a hit: max response, negative = inhibition, hits mostly inhibitors. 200,000 compounds, 2.3% hits;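 also: plate controls were enzyme without inhibitor for no effect and buffer without enzyme for full effect; nearly all actives have a fitted effect of over 40% in size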
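Detergent-free condition (0.00005% Triton X-100) in acetate buffer pH 5.5 with DTT. 1.5 nM enzyme and compound were pre-mixed 15 min, then 2 uM Z-FR-AMC substrate added; reaction progress from fluorescence change between first and third reads (60 s).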
Starred values were filed as active, the others as inactive; ? = inconclusive; ! = not active in a repeat. Calls follow the shape of the dose curve; as a rule, active = well fitted curve in the direction sought with a large enough effect; inconclusive = small, poorly fitted or top-dose-only effect, or another doubt; inactive = no such curve, though single readings can be large; an effect the other way counts as inactive or inconclusive. Potency is read from the fitted curve at half-maximal effect.

SMILES | Cruzain Triton | Cruzain noTriton
Cc1cccc(C2=NN(c3ccc(Br)cc3)[C@@H](C(=O)N3CCOC3=O)[C@@H]2c2ccc([N+](=O)[O-])cc2)c1 | 1% | 6.3µM*
Cc1cccc(C(=O)N2c3ccccc3C(=O)OC2c2ccc3c(c2)OCO3)c1 (stereo not drawn) | 0% | ?
COc1ccc2[nH]cc(CCNc3ncncc3-c3cccc(NS(C)(=O)=O)c3)c2c1 | 1% | 8%
COc1ccc(CNC(=O)c2cc3cccc4c3n2CC(C)S4)cc1OC (stereo not drawn) | -15% | ?
O=S(=O)(c1ccc(-c2csc(Nc3ccc(Br)cc3)n2)cc1)N1CCCC1 | -2% | 32µM*
COc1ccc(N2CCN(CC(O)COc3ccccc3C(C)(C)C)CC2)cc1 (stereo not drawn) | -7% | -3%
CC(C)Oc1ccc(CNC(=O)Cc2ccc(NC(=O)N3CCSc4ncccc43)cc2)cc1 | -10% | 18%
Cc1ccccc1C(=O)NC(=S)Nc1sc2c(c1C#N)CCCC2 | -4% | ?
COC(=O)c1c(NC(=O)C2c3ccccc3Oc3ccccc32)sc2c1CCC(C)C2 (stereo not drawn) | -3% | -23%
N#C/C(=C\C=C\c1ccccc1[N+](=O)[O-])c1nc(-c2ccc3c(c2)OCO3)cs1 | 2% | 20µM*
CC(C)COc1ccc(C(=O)Nc2scc(-c3ccc(Cl)cc3Cl)c2C(N)=O)cc1 | -18% | 10µM*
O=C1CCCCC(=O)N(c2ccccc2)c2ccccc21 | 4% | 6%
COc1ccccc1Cn1c(CNS(=O)(=O)c2cccc([N+](=O)[O-])c2)nc2cccnc21 | -1% | -8%
CC(C)(C)C1CCc2c(sc(N)c2C(N)=O)C1 (stereo not drawn) | -15% | 25µM*
CCOc1ccc(CCNC(=O)c2ccc3c(c2)N(Cc2ccc(C)cc2)CCS3)cc1 | -3% | ?
COC(=O)c1sc2nc(SCc3ccccc3C)n(N)c(=O)c2c1C | -3% | 32µM*
CCOc1ccccc1NC(=O)C1CCCN(c2ncnc3onc(-c4ccc(F)cc4)c23)C1 (stereo not drawn) | -2% | -5%
CCOc1ccc(/C=C2\SC(=S)N(Nc3ccccc3)C2=O)cc1OC | 6.3µM* | ?
COc1ccc(COc2cc(-c3cccc(OC)c3)nc3ccc(NC(=O)c4cccnc4)cc23)cc1 | 0% | 12%
CC(C)(C)c1ccc(/C=C/C(=O)c2ccc(NC3=NCCCS3)cc2)cc1 | -24% | 32µM*
CCOC(=O)c1c(C)[nH]c(C)c1S(=O)(=O)N(C)CC(=O)N1CCN(c2cccc(C)c2C)CC1 | -5% | ?
Cc1ccc2c(c1)C(=O)CCN2 | -1% | 2%
O=C(O)c1cccc(OCCO)c1 | 1% | 1%
CCc1c(C)sc(NC(=O)CSc2nc3c(c(C(F)(F)F)n2)CCc2ccccc2-3)c1C#N | -4% | 4µM*
Cc1ccc(N2C(=O)[C@@H]3[C@H](C2=O)[C@H]2C=C(C(=O)c4ccccc4)C=CN2[C@@H]3C(=O)c2ccc(Cl)cc2)cc1 | -1% | 3.2µM*
SMILES | Cruzain Triton | Cruzain noTriton
Cc1sc2ncnc(SCC(=O)NCC(C)C)c2c1C | -11% | -5%
CC(=O)Nc1ccc(NC(=O)c2cc3sccc3n2Cc2ccc(Cl)cc2)cc1 | -1% | ?
COCCN1C(=O)N[C@@H](CCc2ccccc2)C(C(=O)OC)=C1C | 1% | -1%
Cc1cc2c(cc1C)CSC(c1ccc3ccccc3c1O)SC2 | 0% | 25µM*
CC(C)Oc1ccc(/C=N/NC(=O)C(CSCc2ccccc2)NC(=O)c2ccc([N+](=O)[O-])cc2)cc1 (stereo not drawn) | -3% | 20µM*
Cc1cc([N+](=O)[O-])ccc1NC(c1nnc(-c2ccccc2)o1)c1ccccc1F (stereo not drawn) | -2% | -5%
CCOC(=O)c1ccc(N2C(=O)c3n[nH]c(-c4cccs4)c3C2c2ccc(OCC)cc2)cc1 (stereo not drawn) | -3% | ?
Cc1ccc(CN2C(=O)C3CCCN3c3ccc(C#N)cc32)cc1 (stereo not drawn) | 0% | 10µM*
CCOC(=O)c1cc(S(=O)(=O)N2CCN(c3ccc(C)cc3C)CC2)[nH]n1 | -9% | 26%
O=[N+]([O-])c1cc(/C=N/N2CCN(C3c4ccccc4-c4ccccc43)CC2)ccc1Cl | 4% | 13µM*
COc1cccc(C(=O)Nc2ccccc2C(=O)OCc2cc(=O)n3nc(C4CC4)sc3n2)c1 | 1% | 15%
O=[N+]([O-])c1cccc2ccc(/C=C/c3ccc(F)cc3)nc12 | -6% | -10%
N#Cc1c(NC(=O)CSc2nnc(-c3ccccc3O)n2-c2ccccc2)sc2c1CCCC2 | 3% | 4µM*
CCOC(=O)c1ccc2c(c1)N(Cc1ccc(F)cc1Cl)C(=O)c1ccccc1S2(=O)=O | 1% | 10µM*
COc1ccccc1NC(=O)C1CCC(CNS(=O)(=O)c2ccc3c(c2)CC(C)N3C(C)=O)CC1 (stereo not drawn) | -1% | ?
CC(C)(C)C1CCc2oc3ccc(NS(=O)(=O)c4ccc(C(=O)O)cc4)cc3c2C1 (stereo not drawn) | -24% | ?
CCn1nnc(NC(=O)c2cccc(-c3cc4ccccc4oc3=O)c2)n1 | -2% | 1%
CCC(=O)OCc1cnc(C)c2oc(=O)c(C(=O)Nc3ccc(CC)cc3)cc12 | 0% | 2%
O=C(CCc1ccccc1)c1ccc2c(c1)OCCCO2 | -2% | ?
Cc1ccc(/C=N/N2CCN(Cc3ccccc3)CC2)s1 | 2% | 5%
Cc1cccc(N(CC(=O)N(C)Cc2ccccc2)S(=O)(=O)c2ccccc2)c1C | -3% | -1%
O=c1cc(-c2ccccc2)oc2cc(O[C@@H]3O[C@H](CO)[C@@H](O)[C@H](O)[C@H]3O)c(O)c(O)c12 | -3% | 7%
Cc1c(C(=O)NCc2cccc(Cl)c2)sc2nc[nH]c(=O)c12 | -4% | -1%
CC(=O)Nc1ccc(NS(=O)(=O)c2ccc3[nH]c4c(c3c2)CCCCC4)cc1 | -11% | -30%
O=c1cc(COc2ccc(Cl)cc2Cl)nc2scc(-c3ccccc3)n12 | -6% | -14%
SMILES | Cruzain Triton | Cruzain noTriton
COc1ccccc1N1CCN(C(=O)CCS(=O)(=O)c2cc(Br)cc3c2N(C(=O)C2CC2)CC3)CC1 | -2% | ?
CC(C)n1c(=O)c2oc3ccccc3c2n(Cc2ccccc2F)c1=O | 0% | 14%
COc1ccccc1CNC(=O)c1ccc2c(c1)N(Cc1cc(C)ccc1C)C(=O)c1ccccc1S2 | 0% | -3%
O=C(O)c1ccccc1-c1c2cc(Br)c(=O)cc-2oc2[c]([Hg])c(O)c(Br)cc12 | 20µM*! | ?
Cc1ccc(C)c(CN2C(=O)c3ccccc3S(=O)(=O)c3ccc(C(=O)NCCC4=CCCCC4)cc32)c1 | 0% | 32µM*
COc1ccc(CNC(=O)/C(C#N)=C2\N=C(NC(=O)c3cccs3)c3ccccc32)cc1 | -5% | 25µM*
c1ccc(Nc2nc(N3CCOCC3)nc(N3CCOCC3)n2)cc1 | -5% | -5%
COc1ccc(OC)c(NC(=O)CSC2=Nc3ccccc3C3=NC(CC(=O)NCc4ccc5c(c4)OCO5)C(=O)N23)c1 (stereo not drawn) | -5% | 16%
COc1cccc(N2CCN(C(=O)c3cccc(NC(=O)c4nsc5ccccc45)c3)CC2)c1 | 1% | ?
Cc1cc(C)c(C#N)c(OCC(=O)c2ccccc2)n1 | -6% | -6%
CN(Cc1ccccc1)c1nnc(NC(=O)Nc2cccc(Br)c2)s1 | -7% | 16%
c1ccc2c(c1)c1cccc3ccc4cccc2c4c31 | 2% | 16µM*
COc1ccc(NC(=O)Cn2nc(C)c3nn(-c4ccc(Cl)cc4)c(C)c3c2=O)cc1 | 2% | 15%
